Measured values reported in PubChem BioAssay AID372 (MTDP, 2006).
In all, about 100,000 compounds went through this assay and about 770 (0.77%) were called active. Cut-off read from the data, not from the text of the source: active = inhibition above about 50%; inactive = the rest. Many of the other results were omitted from the sample, so actives are more common in it than they were.

Biological target: Gag-Pol polyprotein (Human immunodeficiency virus type 1 group M subtype B (isolate HXB2)) (UniProt P04585)
Test: RNase H inhibition, HIV 1 Gag Pol polyprotein, FRET biochemical assay, screening (AID 372)
Details: HIV-1 RT RNase H, FRET RNA/DNA substrate fluorescence; at 10 µM; stronger effect = higher value

Row | Compound | inhibition
1 | COc1cc(C=C2C(=O)c3ccccc3C2=O)ccc1OCc1ccc(F)cc1 | 7% (inactive)
2 | Cc1ccc2nc(-c3ccc(NC(=S)NC(=O)c4ccc(C)c(C)c4)cc3)oc2c1 | 18% (inactive)
3 | O=C(O)c1ccc2c3c(cccc13)C(=O)N(c1ccccc1)C2=O | 21% (inactive)
4 | COc1ccc(C(=O)NC(=S)Nc2cc(-c3nc4ccccc4s3)ccc2Cl)cc1OC | 10% (inactive)
5 | CCC(OC(=O)CN1C(=O)C(=O)c2ccccc21)C(=O)Nc1ccc(S(N)(=O)=O)cc1 (stereo not drawn) | 12% (inactive)
6 | O=C(/C=C/c1ccccc1)NC(=S)Nc1ccc(NC(=O)c2ccccc2)cc1 | 9% (inactive)
7 | Cc1ccc(C2=CC(=O)N(c3cccc(C(F)(F)F)c3)C2=O)cc1 | 10% (inactive)
8 | O=[N+]([O-])c1ccc(C2Nc3ccc(I)cc3C3C=CCC32)cc1 (stereo not drawn) | 25% (inactive)
9 | CCCOC(=O)c1ccc(NC(=S)NC(=O)c2ccc(OCCC)cc2)cc1 | 20% (inactive)
10 | Cc1nc2sccn2c1-c1csc(Nc2ccc([N+](=O)[O-])cc2)n1 | 69% (active)
11 | NNC(=O)CN1C(c2ccccc2)=Nc2ccc(Br)cc2C1c1ccccc1 (stereo not drawn) | 15% (inactive)
12 | CCOc1cc(C2C(C(=O)OCc3ccc(OC)cc3)=C(C)NC3=C2C(=O)CCC3)cc(Cl)c1O (stereo not drawn) | 2% (inactive)
13 | Ic1cccc(-c2nc(-c3cccnc3)no2)c1 | 55% (active)
14 | NC(=O)c1c(NC(=O)c2ccc(S(=O)(=O)N3CCCCC3)cc2)sc2c1CCCC2 | 53% (active)
15 | CCN(CC)c1nc(-c2ccccc2)c2cc(Cl)ccc2n1 | 12% (inactive)
16 | CCOc1ccc(C2=CC(=O)C(c3ccccc3)CC2)cc1 (stereo not drawn) | 22% (inactive)
17 | Cc1ccc(C(=O)Nc2ccc3nn(-c4cccc([N+](=O)[O-])c4)nc3c2)cc1 | 54% (active)
18 | CCOc1ccc(Cc2c(O)n(-c3ccccc3)c(=S)[nH]c2=O)cc1 | 18% (inactive)
19 | Cc1ccc([N+](=O)[O-])cc1-c1[nH]c(-c2ccc(C#N)cc2)nc1-c1ccccc1 | 57% (active)
20 | CCOC(=O)c1c(NC(=O)c2cc(-c3ccc(C)c(C)c3)nc3ccccc23)sc(C(N)=O)c1C | 5% (inactive)
21 | CN(C(=O)c1ccc(Cl)c([N+](=O)[O-])c1)c1ccccc1 | 17% (inactive)
22 | N=C1/C(=C/c2ccc(-c3cc(Cl)ccc3Cl)o2)C(=O)N=C2SC(c3ccccc3)=NN12 | 44% (inactive)
23 | O=C(O)c1ccc(-c2ccc(/C=C3/SC(=O)N(c4ccccc4)C3=O)o2)cc1 | 15% (inactive)
24 | COc1ccc(C)cc1NC(=O)C(=O)NCc1ccccc1 | 59% (active)

Row | Compound | inhibition
25 | COc1cc([N+](=O)[O-])ccc1NC(=O)c1cccc2ccccc12 | 26% (inactive)
26 | Cc1cccc2c1[nH]c1nc(N/N=C\c3cccc(O)c3)nnc12 | 14% (inactive)
27 | COc1cccc(N/C=C(\C#N)c2nc(-c3ccc(O)c(OC)c3)cs2)c1 | 13% (inactive)
28 | COc1ccc(OCCCOc2ccccc2Br)cc1 | 12% (inactive)
29 | Cc1ccc(C(=O)Oc2ccccc2C(=S)N2CCOCC2)cc1 | 0% (inactive)
30 | CC(=O)COc1ccc2c(c1)oc(=O)c1ccccc12 | 7% (inactive)
31 | O=C1C(=O)N(c2cccc([N+](=O)[O-])c2)C(c2ccccc2F)/C1=C(/O)c1ccccc1 (stereo not drawn) | 8% (inactive)
32 | COc1ccc(C(=O)Nc2cccc(-c3nc4cc(C)c(C)cc4o3)c2)cc1[N+](=O)[O-] | 52% (active)
33 | CCCCCC/C(=N\NC(=O)c1ccncc1)c1ccccc1 | 5% (inactive)
34 | COc1ccc(/C=C2\SC(=O)N(Cc3ccccc3)C2=O)cc1OC | 44% (inactive)
35 | COc1cc(/C=C2\SC(=O)N(c3ccccc3)C2=O)ccc1O | 27% (inactive)
36 | C=CCn1c(=O)c(C(=O)NCCCO)c(O)c2ccccc21 | 11% (inactive)
37 | Cc1ccc(C(=O)Nc2cc(-c3nc4ccccc4s3)ccc2Cl)cc1[N+](=O)[O-] | 39% (inactive)
38 | COc1ccc(C2CC(=O)C3=C(C2)Nc2ccccc2NC3c2c(F)cccc2Cl)cc1 (stereo not drawn) | 24% (inactive)
39 | O=C(Nc1ccc2oc(-c3cccc(Br)c3)nc2c1)c1ccc(Cl)c([N+](=O)[O-])c1 | 13% (inactive)
40 | COc1ccc2ccccc2c1/C=C1/SC(NC(C)=O)=NC1=O | 52% (active)
41 | CCC(CC)C(=O)Nc1ccc(Cl)cc1Cl | 13% (inactive)
42 | CCc1c(C#N)c(N)nc(SCC(=O)c2ccc(Cl)c(Cl)c2)c1C#N | 14% (inactive)
43 | Cc1cn(C(=O)C(C)N2C(=O)c3ccccc3C2=O)c(C)n1 (stereo not drawn) | 53% (active)
44 | CCOC(=O)C1=C(C)N=c2s/c(=C/c3ccc(-c4cccc(Cl)c4)o3)c(=O)n2C1c1ccc(OC)c(OC)c1 (stereo not drawn) | 52% (active)
45 | Oc1ccc(/C=N/N=C/c2ccc(O)c(O)c2)cc1O | 69% (active)
46 | Cc1ccc(NC(=O)C2CC(=O)N(c3ccc(Br)cc3)C2)cc1Cl (stereo not drawn) | 5% (inactive)
47 | O=C(Nc1nnc(CSCc2ccccc2F)s1)Nc1ccc(Cl)cc1Cl | 53% (active)
48 | O=C(CSc1nc2ccccc2s1)Nc1ccc(F)c([N+](=O)[O-])c1 | 2% (inactive)

Row | Compound | inhibition
49 | CCC(=O)Nc1ccc(NC(=S)NC(=O)c2ccco2)cc1 | 0% (inactive)
50 | CCOC(=O)C1=C(C)N=c2s/c(=C\c3ccc(-c4ccc([N+](=O)[O-])cc4)o3)c(=O)n2C1c1ccc2c(c1)OCO2 (stereo not drawn) | 41% (inactive)
51 | Cc1ccc(C(=O)Oc2ccc(Cl)cc2C)cc1 | 2% (inactive)
52 | CCOC(=O)C1=C(C)N(C)C(=O)NC1c1ccc2c(c1)OCO2 (stereo not drawn) | 7% (inactive)
53 | Cc1cc(OCC(N)=O)ccc1Cl | 0% (inactive)
54 | CC1=C(C#N)C(c2cccc(F)c2)C2=C(CC(c3ccccc3)CC2=O)N1 (stereo not drawn) | 11% (inactive)
55 | Cc1ccc(S(=O)(=O)N(c2ccc(Br)cc2F)S(=O)(=O)c2ccc(C)cc2)cc1 | 16% (inactive)
56 | COc1ccc(CCNC(=O)COc2ccccc2OC)cc1OC | 1% (inactive)
57 | CCOc1cc(/C=C2\SC(=S)N(C)C2=O)ccc1O | 22% (inactive)
58 | COc1ccc(C(=O)COC(=O)c2ccc(N3C(=O)C4C5C=CC(C6CC56)C4C3=O)cc2)cc1 (stereo not drawn) | 9% (inactive)
59 | CCN1C(=O)C(=Cc2ccc(O)cc2)C(=O)NC1=S | 4% (inactive)
60 | N=C1/C(=C/c2ccc(-c3ccccc3Cl)o2)C(=O)N=C2SC(c3ccccc3)=NN12 | 56% (active)
61 | Nc1ccc(-c2nc3cc(Cl)cc(Cl)c3o2)cc1 | 22% (inactive)
62 | COc1ccc2oc(=O)c(C(=O)Nc3cccc([N+](=O)[O-])c3)cc2c1 | 55% (active)
63 | O=C(CSc1nc2ccccc2[nH]1)Nc1cc(Cl)ccc1Cl | 4% (inactive)
64 | Cc1ccc(C(=O)NC(=S)Nc2ccc(O)c(-c3nc4ccccc4s3)c2)cc1 | 37% (inactive)
65 | COc1cc(C(=S)N2CCCCC2)cc(Br)c1O | 37% (inactive)
66 | O=C(O)c1ccc(-c2ccc(/C=C3\SC(=S)N(c4ccc([N+](=O)[O-])cc4)C3=O)o2)cc1 | 49% (inactive)
67 | CC1=C(C#N)C(=O)NC(=O)/C1=C\c1ccc(-c2ccc(Cl)c(Cl)c2)o1 | 50% (active)
68 | O=C1/C(=C/c2ccc(O)c(O)c2)SC(=S)N1c1cccc(F)c1 | 84% (active)
69 | NC1=NC(=O)/C(=C/c2ccc(OC(=O)c3cccc4ccccc34)cc2)S1 | 20% (inactive)
70 | CCOc1ccc(N2C(=O)/C(=C/c3cc(Br)c(O)c(OC)c3)C(=O)NC2=S)cc1 | 11% (inactive)
71 | COc1ccc(OC)c(/C=C/C(=O)c2c(-c3ccccc3)c3cc(Cl)ccc3[nH]c2=O)c1 | 50% (active)
72 | COc1ccc(C(=O)NC(=S)Nc2ccc(-c3nc4cc(C)ccc4o3)c(O)c2)cc1 | 17% (inactive)

Row | Compound | inhibition
73 | CCOc1ccc(C(=O)NC(=S)Nc2ccc3oc(-c4cccnc4)nc3c2)cc1[N+](=O)[O-] | 4% (inactive)
74 | Cc1ccc([N+](=O)[O-])cc1-c1ccc(/C=C2/C(=O)NC(=O)N(C)C2=O)o1 | 27% (inactive)
75 | COc1cccc(OCCn2cc(C=C3C(=O)NC(=O)NC3=O)c3ccccc32)c1 | 12% (inactive)
76 | CC1=NN(c2ccccc2)C(=O)/C1=C\c1ccc(-c2cc([N+](=O)[O-])ccc2O)o1 | 30% (inactive)
77 | Cc1cc(NC(=O)c2ccc(C(C)(C)C)cc2)ccc1NC(=O)c1ccccc1 | 7% (inactive)
78 | CCOC(=O)c1cccc(Nc2ncnc3ccc(C)cc23)c1 | 0% (inactive)
79 | O=C(Nc1ccc(Cl)c(-c2nc3ccccc3[nH]2)c1)c1cc2ccccc2o1 | 11% (inactive)
80 | N#C/C(=C\c1ccc(-c2ccc([N+](=O)[O-])cc2Br)o1)C(N)=O | 22% (inactive)
81 | COc1ccc(/C=C2/SC(=O)N(CNc3ccc(Br)cc3C)C2=O)cc1 | 7% (inactive)
82 | Cc1ccc(NC(=O)C(=NNc2ccccc2)C(=O)Nc2ccc(C)cc2)cc1 | 0% (inactive)
83 | O=C(NC(=S)Nc1ccc2oc(-c3ccc(Cl)cc3Cl)nc2c1)c1ccc(F)cc1 | 17% (inactive)
84 | CCN(CC)C(=O)C1CN(S(=O)(=O)c2ccccc2)CCN1S(=O)(=O)c1ccccc1 (stereo not drawn) | 54% (active)
85 | COC(=O)c1c(NC(=O)c2cc(-c3ccc(Cl)s3)nc3ccccc23)sc2c1CCC(C(C)(C)C)C2 (stereo not drawn) | 1% (inactive)
86 | Cc1ccc(/C=C2\SC(=S)N(CCC(=O)Nc3ccc(S(=O)(=O)Nc4nccs4)cc3)C2=O)cc1 | 23% (inactive)
87 | Cc1ccc(-n2c(C)cc(/C=N/NC(N)=S)c2C)cc1 | 15% (inactive)
88 | CCOc1ccc(NC(=O)c2c(NC(=O)C(C)(C)C)sc3c2CCCC3)cc1 | 13% (inactive)
89 | CCN(Cc1ccccc1)C(=O)c1ccccc1C | 6% (inactive)
90 | CCC1CCc2c(sc(NC(=O)c3ccc([N+](=O)[O-])cc3Cl)c2C(=O)OC)C1 (stereo not drawn) | 0% (inactive)
91 | O=C1NC(=O)N(Cc2ccco2)C(=O)/C1=C\C=C\c1ccccc1 | 52% (active)
92 | COc1ccc(-c2cc(-c3ccccc3)nc(-c3ccc(C)o3)c2)cc1 | 16% (inactive)
93 | Cc1ccc2oc(-c3cc(NC(=O)c4ccc(I)cc4)ccc3O)nc2c1 | 10% (inactive)
